From the supplement of paper PMC10849652
The full data set covers some 8,800 targets. This sample favours those with a hit. About 0.5% of all pairs of compound and target were hits.

Experiments:
Test in all cases: log2 fold change, soluble protein after heating vs DMSO (PISA); higher = thermal stabilisation; K562 lysate, 10 uM; active = over 0.2 and 3.5 SD of the protein, either way, in both replicates (recomputed)
[1] = compound: C#Cc1cccc(Nc2ncnc3cc(OCCOC)c(OCCOC)cc23)c1 [erlotinib]
In short: (§1)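 Thermal stability, expressed as log-two fold change relative to solvent controls, is given from duplicates. Crude K562 extract in PBS pH 7.4 with 1 mM MgCl2, at 1 mg/mL protein, was treated with 10 μM compound for 30 min and heated in aliquots for 3 min across 48°C-58°C. After pooling, adjustment to 0.5% NP-40 at 4°C and centrifugation at 21,000xg for 90 min, supernatant protein was measured by TMTpro 16plex LC-MS/MS with channel sums equalised.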

[2] = compound: C/C(=N\NC(=O)C1=CC(=CC=C1)S(=O)(=O)N2CCOCC2)/C3=C(C=CC(=C3)Cl)O
In short: as §1

[3] = compound: C1=CC(=CC=C1C2=NC3=C(N2)C=C(C=C3)C(=O)N)OC4=CC=C(C=C4)Cl
In short: as §1

[4] = compound: C1=CC2=C(C=CC(=C2)/C=C\3/C(=O)NC(=NCC4=CC=CS4)S3)N=C1
In short: as §1

[5] = compound: C1=CC2=NC=CN=C2C=C1/C=C/3\C(=O)NC(=O)S3
In short: as §1

[6] = compound: C1=CC=C(C=C1)C2=NC(=C(N2)C3=CC=NC=C3)C4=CC(=C(C=C4)Cl)O
In short: as §1

[7] = compound: C1=CC=C2C(=C1)C3=NNC4=CC=CC(=C43)C2=O
In short: as §1

[8] = compound: C1CCN(C1)C(=O)NC2=CC=CC(=C2)NC3=NC=C(C(=N3)NCCC4=CN=CN4)Br
In short: as §1

[9] = compound: C1CN(CCC1(CC2=CC=C(C=C2)Cl)N)C3=NC=NC4=C3C=CN4
In short: as §1

[10] = compound: C1COCCN1CCN2C3=CC=CC=C3N=C2NC(=O)C4=CC(=CC=C4)[N+](=O)[O-] [IRAK-1-4 Inhibitor I]
In short: as §1

[11] = compound: C=CC(=O)N1CCC[C@@H](n2nc(-c3ccc(Oc4ccccc4)cc3)c3c(N)ncnc32)C1 [ibrutinib]
In short: as §1

[12] = compound: CC(=O)c1cnc2ccc(-c3cc(Cl)c(O)c(Cl)c3)nc2c1N[C@H]1CC[C@H](CN(C)C)CC1
In short: as §1

[13] = compound: CC(C)(C)Cn1c(N)nc2ccc(-c3[nH]c(C(C)(C)C)nc3-c3ccc(F)cc3)nc21 [ralimetinib]
In short: as §1

[14] = compound: CC(C)(O)CC(=O)NCCn1ccc2ncnc(Nc3ccc(Oc4cccc(C(F)(F)F)c4)c(Cl)c3)c21
In short: as §1

[15] = compound: CC(C)C1=C2N=C(C=C(N2N=C1)NCC3=CC=CC=C3)NCCCCCCN
In short: as §1

[16] = compound: CC1=C(C(CC(=O)N1)C2=CC=C(C=C2)C(F)(F)F)C(=O)NC3=C(C=C4C(=C3)C=NN4)F
In short: as §1

[17] = compound: CC1=C(C2=C(C=C1)C(=O)C3=CC=CC=C3N2CCCN)C
In short: as §1

[18] = compound: CC1=C(C=C(C=C1)NC(=O)C2=CC(=CC=C2)C(C)(C)C#N)NC3=CC4=C(C=C3)N=CN(C4=O)C
In short: as §1

[19] = compound: CC1=C(C=C(C=C1)NC(=O)C2=CC(=CC=C2)N(C)C)NC(=O)C3=CC=C(C=C3)O
In short: as §1

[20] = compound: CC1=CC=C(C=C1)SC2=C3C=C(SC3=CN=C2)C(=O)N
In short: as §1

Measured: log2 fold change

BRD4 (UniProt O60885)
inactive: [1] -0.001 | [2] -0.011 | [3] 0.059 | [4] 0.013 | [5] -0.007 | [6] 0.05 | [7] -0.061 | [8] -0.016 | [9] 0.032 | [10] 0.028 | [11] -0.011 | [12] -0.017 | [13] 0.023 | [14] -0.042 | [15] -0.016 | [16] -0.006 | [17] 0.001 | [18] 0.061 | [19] 0.006 | [20] -0.021

CASP3 (UniProt P42574)
Sequence of UniProt P42574 (P42574 whole entry, looked up): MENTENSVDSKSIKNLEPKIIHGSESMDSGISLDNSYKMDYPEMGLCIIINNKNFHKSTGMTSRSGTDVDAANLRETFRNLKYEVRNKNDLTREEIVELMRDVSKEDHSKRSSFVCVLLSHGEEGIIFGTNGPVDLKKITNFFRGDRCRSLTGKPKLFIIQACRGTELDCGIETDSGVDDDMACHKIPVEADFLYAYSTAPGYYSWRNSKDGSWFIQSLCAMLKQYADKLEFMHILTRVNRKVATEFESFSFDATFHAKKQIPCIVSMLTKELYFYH
inactive: [1] -0.002 | [2] -0.02 | [3] 0.044 | [4] -0.001 | [5] 0.034 | [6] 0.02 | [7] -0.042 | [8] 0.011 | [9] 0.039 | [10] -0.007 | [11] 0.028 | [12] -0.004 | [13] 0.009 | [14] 0.012 | [15] -0.048 | [16] -0.047 | [17] -0.026 | [18] 0.025 | [19] -0.02 | [20] -0.01

ATG7 (UniProt O95352)
inactive: [1] 0.03 | [2] 0.113 | [3] 0.035 | [4] 0.001 | [5] 0.015 | [6] -0.003 | [7] -0.06 | [8] -0.028 | [9] 0.032 | [10] 0.017 | [11] 0.014 | [12] -0.008 | [13] 0.026 | [14] -0.016 | [15] -0.022 | [16] 0.021 | [17] 0.002 | [18] -0.001 | [19] 0.011 | [20] 0.027

CCNH (UniProt P51946)
Sequence of UniProt P51946 (P51946 whole entry, looked up): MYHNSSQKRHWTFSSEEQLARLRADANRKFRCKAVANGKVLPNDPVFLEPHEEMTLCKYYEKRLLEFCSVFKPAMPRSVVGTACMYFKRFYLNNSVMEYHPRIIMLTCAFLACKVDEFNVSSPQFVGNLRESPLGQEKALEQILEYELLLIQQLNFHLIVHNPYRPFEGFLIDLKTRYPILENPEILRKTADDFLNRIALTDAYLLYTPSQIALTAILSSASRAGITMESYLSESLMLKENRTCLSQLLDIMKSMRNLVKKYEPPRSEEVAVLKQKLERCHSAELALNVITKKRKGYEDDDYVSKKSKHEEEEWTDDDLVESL
inactive: [1] 0.018 | [2] -0.018 | [3] 0.074 | [4] -0.055 | [5] -0.029 | [6] 0 | [7] -0.021 | [8] -0.047 | [9] 0.012 | [10] -0.005 | [11] 0.018 | [12] -0.149 | [13] -0.001 | [14] -0.064 | [15] -0.058 | [16] -0.044 | [17] -0.025 | [18] -0.044 | [19] 0.018 | [20] -0.016

BAG4 (UniProt O95429)
inactive: [1] -0.036 | [2] 0.046 | [3] 0.075 | [4] -0.017 | [5] 0.004 | [6] -0.038 | [7] 0.021 | [8] 0.047 | [9] 0.017 | [10] 0 | [11] 0.082 | [12] 0.005 | [13] -0.009 | [14] 0.02 | [15] -0.035 | [16] -0.014 | [17] 0 | [19] -0.021 | [20] -0.017
active: [18] -0.375

CEP76 (UniProt Q8TAP6)
Sequence of UniProt Q8TAP6 (Q8TAP6 whole entry, looked up): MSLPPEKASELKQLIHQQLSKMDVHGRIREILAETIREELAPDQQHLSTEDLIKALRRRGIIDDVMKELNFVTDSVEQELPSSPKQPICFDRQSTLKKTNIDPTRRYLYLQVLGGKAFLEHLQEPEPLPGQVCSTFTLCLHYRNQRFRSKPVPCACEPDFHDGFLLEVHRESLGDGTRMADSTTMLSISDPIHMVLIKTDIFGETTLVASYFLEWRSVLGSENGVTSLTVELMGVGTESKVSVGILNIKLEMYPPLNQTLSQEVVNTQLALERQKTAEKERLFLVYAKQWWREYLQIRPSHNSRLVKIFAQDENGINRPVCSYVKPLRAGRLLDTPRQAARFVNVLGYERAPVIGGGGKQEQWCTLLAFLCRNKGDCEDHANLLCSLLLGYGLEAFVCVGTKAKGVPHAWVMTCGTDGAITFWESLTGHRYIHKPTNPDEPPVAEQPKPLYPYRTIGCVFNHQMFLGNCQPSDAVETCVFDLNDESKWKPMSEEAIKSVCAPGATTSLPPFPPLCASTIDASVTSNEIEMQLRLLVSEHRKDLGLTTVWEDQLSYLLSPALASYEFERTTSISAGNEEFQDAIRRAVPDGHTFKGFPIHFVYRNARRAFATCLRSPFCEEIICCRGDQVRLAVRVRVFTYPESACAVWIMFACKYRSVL
inactive: [1] 0.005 | [2] -0.033 | [3] 0.012 | [4] 0.053 | [5] -0.072 | [6] -0.003 | [7] 0.052 | [8] -0.002 | [9] 0 | [10] 0.056 | [11] -0.004 | [12] 0.081 | [13] 0.019 | [14] 0.003 | [15] -0.002 | [16] -0.019 | [17] -0.063 | [18] 0.051 | [19] 0 | [20] -0.005

CALM2 (UniProt P0DP24)
inactive: [1] -0.089 | [2] 0.042 | [3] 0.062 | [4] 0.028 | [5] -0.117 | [6] 0.094 | [7] 0.001 | [8] 0.039 | [9] 0.118 | [10] 0.221 | [11] 0.262 | [12] 0.004 | [13] -0.014 | [14] -0.238 | [15] -0.07 | [16] -0.044 | [17] -0.101 | [18] -0.013 | [19] -0.099 | [20] 0.004

CHCHD1 (UniProt Q96BP2)
inactive: [1] -0.002 | [2] -0.7 | [3] 0.029 | [4] -0.053 | [5] 0.005 | [6] 0.021 | [7] -0.002 | [8] 0.04 | [9] 0.043 | [10] 0.068 | [11] -0.004 | [12] 0.021 | [13] 0.047 | [14] -0.101 | [15] -0.059 | [16] 0 | [17] -0.081 | [18] -0.014 | [19] -0.032 | [20] -0.055

ATG4B (UniProt Q9Y4P1)
inactive: [1] 0.012 | [2] 0.002 | [3] -0.022 | [4] -0.024 | [5] 0.028 | [6] -0.019 | [7] -0.007 | [8] 0.008 | [9] -0.004 | [10] 0.019 | [11] 0.037 | [12] 0.021 | [13] 0.016 | [14] -0.028 | [15] -0.019 | [16] -0.014 | [17] 0.033 | [18] 0.005 | [19] 0.046 | [20] 0.013

CBR1 (UniProt P16152)
inactive: [1] 0.011 | [2] 0.025 | [3] -0.001 | [4] 0.003 | [5] 0.016 | [6] 0.047 | [7] -0.001 | [8] -0.008 | [9] -0.006 | [10] -0.033 | [11] 0.04 | [12] -0.017 | [13] 0.009 | [14] 0.006 | [15] 0.001 | [16] -0.032 | [17] 0.045 | [18] -0.015 | [19] 0.02 | [20] -0.003

C5orf51 (UniProt A6NDU8)
Sequence of UniProt A6NDU8 (A6NDU8 whole entry, looked up): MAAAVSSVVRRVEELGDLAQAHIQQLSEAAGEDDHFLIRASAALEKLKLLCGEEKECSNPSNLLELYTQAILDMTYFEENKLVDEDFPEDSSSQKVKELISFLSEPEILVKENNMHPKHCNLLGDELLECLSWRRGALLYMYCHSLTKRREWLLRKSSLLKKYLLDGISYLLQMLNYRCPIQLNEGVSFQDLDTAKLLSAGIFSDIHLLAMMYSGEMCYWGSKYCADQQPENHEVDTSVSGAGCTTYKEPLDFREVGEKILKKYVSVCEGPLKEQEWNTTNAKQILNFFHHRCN
inactive: [1] 0.024 | [2] 0.004 | [3] -0.008 | [4] -0.026 | [5] 0.04 | [6] 0.007 | [7] -0.038 | [8] -0.027 | [9] 0.055 | [10] -0.025 | [11] 0.052 | [12] -0.008 | [13] 0.001 | [14] -0.027 | [15] 0.014 | [16] -0.005 | [17] 0.004 | [18] 0.042 | [19] 0.042 | [20] -0.001

CCDC22 (UniProt O60826)
inactive: [1] -0.039 | [2] -0.007 | [3] 0.002 | [4] 0.02 | [5] -0.03 | [6] -0.017 | [7] -0.06 | [8] 0.007 | [9] 0.03 | [10] 0.011 | [11] 0.006 | [12] 0.033 | [13] -0.005 | [14] -0.045 | [15] -0.009 | [16] 0.005 | [17] 0.001 | [18] -0.01 | [19] 0.025 | [20] -0.027

CDK13 (UniProt Q14004)
Sequence of UniProt Q14004 (Q14004 whole entry, looked up): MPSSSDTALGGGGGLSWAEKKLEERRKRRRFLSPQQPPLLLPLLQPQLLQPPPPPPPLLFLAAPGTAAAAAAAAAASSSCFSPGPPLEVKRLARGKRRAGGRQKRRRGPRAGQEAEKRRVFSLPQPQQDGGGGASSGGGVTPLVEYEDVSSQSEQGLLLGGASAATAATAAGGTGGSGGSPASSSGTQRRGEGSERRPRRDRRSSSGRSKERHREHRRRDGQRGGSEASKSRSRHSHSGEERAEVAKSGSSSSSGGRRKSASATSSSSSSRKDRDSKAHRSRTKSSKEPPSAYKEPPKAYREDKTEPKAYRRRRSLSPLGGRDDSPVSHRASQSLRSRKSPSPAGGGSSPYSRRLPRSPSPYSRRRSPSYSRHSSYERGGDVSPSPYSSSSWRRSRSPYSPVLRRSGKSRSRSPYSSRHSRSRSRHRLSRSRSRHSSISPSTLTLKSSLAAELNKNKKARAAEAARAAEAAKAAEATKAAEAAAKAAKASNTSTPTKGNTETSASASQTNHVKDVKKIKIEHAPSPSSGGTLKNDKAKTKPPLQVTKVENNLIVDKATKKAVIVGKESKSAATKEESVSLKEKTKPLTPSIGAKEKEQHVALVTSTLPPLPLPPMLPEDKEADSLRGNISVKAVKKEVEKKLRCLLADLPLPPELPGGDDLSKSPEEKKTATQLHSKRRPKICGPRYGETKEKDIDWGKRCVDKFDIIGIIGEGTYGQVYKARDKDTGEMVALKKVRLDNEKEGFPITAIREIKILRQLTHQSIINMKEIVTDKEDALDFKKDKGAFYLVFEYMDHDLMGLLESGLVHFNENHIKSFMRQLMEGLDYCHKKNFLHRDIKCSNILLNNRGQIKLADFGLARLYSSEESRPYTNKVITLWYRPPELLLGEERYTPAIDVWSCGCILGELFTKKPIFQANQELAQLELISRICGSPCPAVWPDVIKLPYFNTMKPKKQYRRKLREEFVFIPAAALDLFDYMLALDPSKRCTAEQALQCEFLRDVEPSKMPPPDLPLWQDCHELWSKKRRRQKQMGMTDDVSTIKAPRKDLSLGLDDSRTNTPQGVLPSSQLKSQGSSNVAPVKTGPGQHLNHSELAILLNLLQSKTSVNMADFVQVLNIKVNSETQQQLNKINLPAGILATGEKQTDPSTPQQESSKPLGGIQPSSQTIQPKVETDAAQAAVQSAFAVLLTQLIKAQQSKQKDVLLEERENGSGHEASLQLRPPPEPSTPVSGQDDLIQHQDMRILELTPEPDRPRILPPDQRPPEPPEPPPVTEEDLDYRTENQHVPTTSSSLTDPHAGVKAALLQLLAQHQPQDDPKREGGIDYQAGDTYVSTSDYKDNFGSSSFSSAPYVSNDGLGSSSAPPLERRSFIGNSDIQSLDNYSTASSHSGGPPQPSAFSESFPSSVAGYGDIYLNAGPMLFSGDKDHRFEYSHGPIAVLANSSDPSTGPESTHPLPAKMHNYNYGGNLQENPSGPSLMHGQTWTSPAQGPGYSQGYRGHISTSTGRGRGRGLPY
inactive: [1] -0.136 | [2] -0.041 | [3] -0.089 | [4] -0.052 | [5] 0.01 | [6] -0.071 | [7] 0.127 | [8] 0.091 | [9] -0.025 | [10] -0.044 | [11] -0.038 | [13] 0.031 | [14] 0.141 | [15] -0.056 | [16] -0.039 | [17] 0.041 | [18] -0.104 | [19] -0.028 | [20] -0.022
active: [12] 0.271

CCNB2 (UniProt O95067)
Sequence of UniProt O95067 (O95067 whole entry, looked up): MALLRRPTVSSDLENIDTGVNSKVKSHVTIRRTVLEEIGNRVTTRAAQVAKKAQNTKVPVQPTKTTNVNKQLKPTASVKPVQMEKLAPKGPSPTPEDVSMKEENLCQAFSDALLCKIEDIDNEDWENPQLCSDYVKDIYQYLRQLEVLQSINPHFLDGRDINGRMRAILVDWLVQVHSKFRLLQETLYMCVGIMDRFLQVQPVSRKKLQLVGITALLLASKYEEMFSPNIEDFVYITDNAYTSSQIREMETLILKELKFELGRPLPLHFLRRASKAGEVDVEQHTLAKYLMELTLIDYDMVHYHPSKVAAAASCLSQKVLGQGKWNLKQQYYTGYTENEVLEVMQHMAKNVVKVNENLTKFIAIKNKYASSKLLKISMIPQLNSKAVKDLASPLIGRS
inactive: [1] 0.037 | [2] 0.038 | [3] 0.075 | [4] -0.061 | [5] -0.008 | [6] 0.008 | [7] -0.125 | [8] -0.02 | [9] 0.027 | [10] 0.033 | [11] -0.062 | [13] 0.028 | [14] -0.028 | [15] 0.023 | [16] -0.011 | [17] 0.017 | [18] 0.022 | [19] 0.037 | [20] -0.079
active: [12] 0.358

BLM (UniProt P54132)
Sequence of UniProt P54132 (P54132 whole entry, looked up): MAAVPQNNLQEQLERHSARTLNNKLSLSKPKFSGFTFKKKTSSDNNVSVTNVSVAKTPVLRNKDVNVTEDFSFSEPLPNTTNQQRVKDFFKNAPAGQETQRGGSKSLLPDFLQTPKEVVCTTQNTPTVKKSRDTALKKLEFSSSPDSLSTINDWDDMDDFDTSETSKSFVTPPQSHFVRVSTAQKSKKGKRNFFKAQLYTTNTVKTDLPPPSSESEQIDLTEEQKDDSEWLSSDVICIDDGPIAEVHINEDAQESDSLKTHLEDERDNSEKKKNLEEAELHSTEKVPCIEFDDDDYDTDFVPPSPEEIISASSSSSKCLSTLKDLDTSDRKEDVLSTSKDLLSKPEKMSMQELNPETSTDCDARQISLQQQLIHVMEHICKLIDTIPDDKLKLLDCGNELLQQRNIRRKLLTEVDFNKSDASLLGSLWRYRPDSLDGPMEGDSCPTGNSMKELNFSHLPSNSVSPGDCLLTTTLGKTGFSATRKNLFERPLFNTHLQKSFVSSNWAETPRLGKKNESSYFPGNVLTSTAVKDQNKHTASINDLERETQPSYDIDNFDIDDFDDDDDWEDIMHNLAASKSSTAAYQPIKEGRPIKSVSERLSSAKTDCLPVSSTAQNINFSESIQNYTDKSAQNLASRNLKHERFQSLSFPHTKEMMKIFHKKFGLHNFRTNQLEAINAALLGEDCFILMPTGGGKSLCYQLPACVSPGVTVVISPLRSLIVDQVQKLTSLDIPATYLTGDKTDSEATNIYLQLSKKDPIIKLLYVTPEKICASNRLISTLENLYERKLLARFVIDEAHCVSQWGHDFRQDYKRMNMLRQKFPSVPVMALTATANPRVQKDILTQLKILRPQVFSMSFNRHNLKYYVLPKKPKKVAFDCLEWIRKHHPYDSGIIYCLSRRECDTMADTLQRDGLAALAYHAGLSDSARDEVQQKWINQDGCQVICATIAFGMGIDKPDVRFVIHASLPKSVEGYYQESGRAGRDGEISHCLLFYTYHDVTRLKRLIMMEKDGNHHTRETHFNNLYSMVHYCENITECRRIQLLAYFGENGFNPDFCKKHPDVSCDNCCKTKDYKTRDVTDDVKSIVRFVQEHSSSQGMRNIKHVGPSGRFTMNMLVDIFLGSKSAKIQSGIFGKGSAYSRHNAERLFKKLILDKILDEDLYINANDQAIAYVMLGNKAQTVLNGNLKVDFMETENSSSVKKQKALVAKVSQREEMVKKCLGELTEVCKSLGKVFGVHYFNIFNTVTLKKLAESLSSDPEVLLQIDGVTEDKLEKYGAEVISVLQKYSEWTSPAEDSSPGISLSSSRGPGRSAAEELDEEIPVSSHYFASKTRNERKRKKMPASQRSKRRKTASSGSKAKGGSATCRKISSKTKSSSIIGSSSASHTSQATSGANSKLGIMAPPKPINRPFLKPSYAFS
inactive: [1] -0.034 | [2] 0.061 | [3] -0.042 | [4] 0.011 | [5] 0.032 | [6] 0.079 | [7] -0.059 | [8] -0.026 | [9] -0.01 | [10] -0.02 | [11] 0.128 | [12] 0.026 | [13] -0.015 | [14] 0.031 | [15] -0.005 | [16] -0.019 | [17] 0.03 | [18] -0.058 | [19] 0.019 | [20] 0.036

BOLA2 (UniProt Q9H3K6)
Sequence of UniProt Q9H3K6 (Q9H3K6 whole entry, looked up): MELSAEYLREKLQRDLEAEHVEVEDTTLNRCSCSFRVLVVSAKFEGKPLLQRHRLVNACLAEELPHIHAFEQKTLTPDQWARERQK
inactive: [1] 0.008 | [2] 0.078 | [3] -0.112 | [4] -0.007 | [5] 0.032 | [6] 0.01 | [7] 0.039 | [8] 0.034 | [9] 0.006 | [10] 0.013 | [11] -0.01 | [12] 0.02 | [13] -0.025 | [14] 0.008 | [15] -0.025 | [16] -0.059 | [17] 0.038 | [18] -0.029 | [19] -0.022 | [20] 0.039
